From PubChem BioAssay come the findings set out here.

Assay [1] in a line: reducers of endogenous Her2 protein level, primary screen, SKBR3 breast tumor cells, AlphaScreen, ATP viability (AID 461;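 active = Her2 level under about 52% in both replicate screens, with viability over 70% of control, limit read from the data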;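 as to Her2 level: lower value means less Her2 protein in the cells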;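 as to viability: percent of carrier control wells set as 100% viability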). The settings on record: 18-24 h, measured here: SKBR3 viability, ATP luminescence, at 10 µM.
For assay [2], the target named is Receptor tyrosine-protein kinase erbB-2 (Homo sapiens) (UniProt P04626). The description is as above. The settings on record: 18-24 h, at 10 µM, stronger effect = lower value.
A short description of assay [3]: SK-BR-3 cell growth inhibitors, pilot screen, 24 h, human (AID 572;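 active = viability at or below 10% of carrier control in both of two separate runs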;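 also: compound exposure lasted between 18 and 24 h rather than exactly 24 h; 100% = carrier-treated control wells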). The settings on record: SK-BR-3 viability, CellTiter-Glo luminescence, at 10 µM, stronger effect = lower value.
Assay [4] in a line: HUVEC growth inhibition – cell-based, human, primary screen (AID 575;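 active = viability at or below 30% in both replicate assays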;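 also: 100% = median of untreated cell wells with 0.1% DMSO on each plate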). The settings on record: HUVEC proliferation, CellTiter-Glo luminescence, 72 h; at 10 µM; stronger effect = lower value.
A short description of assay [5]: growth inhibitors of H69AR lung tumor, primary screen, human, duplicate replicates (AID 580;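 active = viability at or under a set limit in both replicates, limit being median viability minus 3 SD, cut at about 48% in these data, passing the limit was not always enough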;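 also: 100% = mean luminescence of untreated wells and 0% = no signal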). The settings on record: H69AR lung tumor cells viability, ATP luminescence, 72 h; at 10 µM; stronger effect = lower value.
Assay [6] in a line: reversal of MRP1-mediated doxorubicin resistance, pilot screen, H69AR cells, doxorubicin co-treatment (AID 601;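 active = viability loss from added drug above about 55%, and viability with drug at most 40%, in both replicates, limit read from the data, passing the limit was not always enough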). The settings on record: CellTiter-Glo, 72 h, at 10 µM; for differential viability (reversal): stronger effect = higher value.
A short description of assay [7]: 384-well plate pilot, post-Golgi transport modulator project, inhibition of yeast transport mutant growth (AID 636; in the data active = inhibition above about 31%). The settings on record: absorbance 615 nm, about 18 h, stronger effect = higher value.
Assay [8] can be described thus: growth suppression of yeast trafficking mutant, preliminary HTS, modulators of trafficking downstream of Golgi apparatus project, 1536-format plate, OD 615 nm (AID 637; in the data active = inhibition above about 30%). The settings on record: yeast transport mutant growth, absorbance 615 nm, 18 h; stronger effect = higher value.
Assay [9] can be described thus: OD615 S. cerevisiae growth inhibition, permissive medium, pilot counter-assay, permissive growth control for S. cerevisiae lifespan shortening project (AID 705;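 active = growth inhibition above 25% in both replicates, a cutoff set 3 SD above the mean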). The settings on record: OD615, 24 h, at 10 µM, stronger effect = higher value.
The nature of assay [10]: Restrictive medium S. cerevisiae growth inhibition, OD615, pilot screen of yeast lifespan reduction project, restrictive growth control (AID 706;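 active = growth inhibition above a set limit, 3 SD over mean compound inhibition, in both replicates, cut at about 43% in these data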;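 also: modified DeaD lifespan yeast strain shifted to restrictive glucose medium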). The settings on record: OD615, 48 h, at 10 µM, stronger effect = higher value.
Assay [11] is described as follows: viability gain of MRP-1-high H69AR cells under doxorubicin, pilot screen, MRP-1 activator project, CellTiter-Glo, duplicate (AID 807;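 active = viability increase at or above a cutoff of the median across tested compounds plus 3 SD, cut at about 8.5% in these data, passing the limit was not always enough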;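 also: compound pretreatment 18-22 h then 72 h combined with doxorubicin; 0% = doxorubicin alone and 100% = vehicle without doxorubicin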). The settings on record: H69AR viability with doxorubicin, CellTiter-Glo luminescence; at 10 µM; stronger effect = higher value.
Assay [12] in a line: growth suppression of beta-catenin knockout HCT116, pilot screen, human colon tumor cells (AID 823;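 active = cell viability at or below a set limit in both duplicate runs, the limit being the all-compound median minus 4 SD, cut at about 23% in these data, passing the limit was not always enough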;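 also: 0% = wells killed by 20 µM Hyamine and 100% = untreated DMSO cell wells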). The settings on record: CellTiter-Glo, 60 h, at 10 µM, stronger effect = lower value.
A short description of assay [13]: growth suppression of PTEN-deleted HCT116, pilot screen, cell-based, HCT116 clonal line, CellTiter-Glo (AID 824;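 active = viability at or below 27.92% in each of two runs, the all-compound median minus 4 SD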;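 also: 0% = 20 µM Hyamine control and 100% = vehicle cell control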). The settings on record: 60 h, at 10 µM, stronger effect = lower value.
Assay [14] can be described thus: inhibitors of the yeast RAM network, pilot screen, dse1pr::URA3 reporter, 5-FOA selection (AID 869;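 active = inhibition over a set limit, the all-compound mean plus 3 SD, in both replicate runs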;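 also: 0% = DMSO wells with no growth and 100% = 10 µM 1-NA-PP1 with full growth; RAM network block rescues cells from 5-FOA so hits raise OD615 growth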). The settings on record: S. cerevisiae dse1pr::URA3 5-FOA growth, OD615, 2 d; at 10 µM; stronger effect = higher value; strain carries analog-sensitive mutant Cbk1 kinase.
A short description of assay [15]: RAM signaling pathway blockade in yeast – S. cerevisiae, Pdr1DBD-CYC8 efflux-inhibited sensitized strain, primary screen (AID 1298).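 Also: 0% = DMSO untreated cells without growth and 100% = 10 µM 1-NA-PP1 full growth; higher means more yeast growth rescued from 5-FOA killing.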 The settings on record: S. cerevisiae cbk1-as DSE1-URA3 strain, 5-FOA growth OD615, 2 d; at 50 µM; stronger effect = higher value.
Setting [16] is: H69AR cells + 2 uM doxorubicin, measured here: viability with 2 uM doxorubicin, stronger effect = lower value.
Setting [17] is: H69AR cells, compound alone cytotoxicity.

Records with an inconclusive call do not appear. Active and inactive are the calls of the source.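 The calls were made as follows, unless noted: active = RAM network inhibition above 8.4% in each of two replicates, 3 SD over the compound average; inconclusive = above 8.4% inhibition in only one replicate; inactive = 8.4% inhibition or less in each replicate.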

Sequence of Receptor tyrosine-protein kinase erbB-2 (Homo sapiens) (P04626 whole entry, looked up): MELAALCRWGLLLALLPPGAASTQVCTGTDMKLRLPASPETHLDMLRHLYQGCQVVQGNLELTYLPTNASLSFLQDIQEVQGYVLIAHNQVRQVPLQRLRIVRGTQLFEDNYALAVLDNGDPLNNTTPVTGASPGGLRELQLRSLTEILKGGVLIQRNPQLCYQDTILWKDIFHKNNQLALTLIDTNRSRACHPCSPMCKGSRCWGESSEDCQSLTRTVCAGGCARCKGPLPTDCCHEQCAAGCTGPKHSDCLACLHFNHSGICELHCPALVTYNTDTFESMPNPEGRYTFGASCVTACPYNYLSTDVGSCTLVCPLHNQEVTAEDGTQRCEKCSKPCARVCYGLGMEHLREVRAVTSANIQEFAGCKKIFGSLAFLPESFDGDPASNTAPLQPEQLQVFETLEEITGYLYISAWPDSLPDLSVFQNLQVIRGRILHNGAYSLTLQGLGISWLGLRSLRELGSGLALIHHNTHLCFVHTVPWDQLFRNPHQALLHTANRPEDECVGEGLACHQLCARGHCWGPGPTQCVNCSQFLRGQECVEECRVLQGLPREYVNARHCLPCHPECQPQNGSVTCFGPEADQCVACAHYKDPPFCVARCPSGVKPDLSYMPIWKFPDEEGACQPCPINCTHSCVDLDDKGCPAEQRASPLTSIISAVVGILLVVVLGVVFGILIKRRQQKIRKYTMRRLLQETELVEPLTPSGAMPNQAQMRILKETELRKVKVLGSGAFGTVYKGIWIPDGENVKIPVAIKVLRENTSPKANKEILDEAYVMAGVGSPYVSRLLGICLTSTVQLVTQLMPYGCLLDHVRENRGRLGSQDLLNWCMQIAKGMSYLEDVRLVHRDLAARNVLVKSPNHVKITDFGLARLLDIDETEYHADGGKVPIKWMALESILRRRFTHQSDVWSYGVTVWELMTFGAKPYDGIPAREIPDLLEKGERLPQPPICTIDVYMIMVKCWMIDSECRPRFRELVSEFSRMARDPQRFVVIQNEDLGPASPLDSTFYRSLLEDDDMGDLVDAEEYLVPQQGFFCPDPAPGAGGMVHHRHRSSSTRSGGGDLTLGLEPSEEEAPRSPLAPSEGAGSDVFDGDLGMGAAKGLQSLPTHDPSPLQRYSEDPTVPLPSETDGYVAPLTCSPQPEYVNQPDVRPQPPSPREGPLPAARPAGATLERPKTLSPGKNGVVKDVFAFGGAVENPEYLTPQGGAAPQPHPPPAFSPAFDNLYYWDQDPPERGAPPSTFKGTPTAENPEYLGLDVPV

As to `Cn1c(=O)c2c(nc3sccn32)n(C)c1=O`, the viability is 106% in assay [1]; 106% (inactive) in assay [3]; 112% (inactive) in [4]; 87.7% (inactive) in assay [5]; 89.4% in [6] (setting [16]); 87.7% in assay [6] (setting [17]). For the same compound, the viability in assay [12] is 101% (inactive); in assay [13], 99.4% (inactive). Besides, in assay [2], the Her2 level was 109% (inactive). For the same compound, the differential viability (reversal) in assay [6] (H69AR cells + 2 uM doxorubicin) was -1.71% (inactive). Further, the inhibition in assay [7] is -3.51% (inactive); in assay [8] it was -4.1% (inactive); in [14] it was 1.48% (inactive). The growth inhibition in [9] is -7.3% (inactive); in assay [10], -10.3% (inactive). Besides, the viability increase in assay [11] is -1.33% (inactive). Moreover, the RAM network inhibition in assay [15] is 2.73% (inactive).
Turning to `O=C1NC2(Nc3ccccc31)C(=O)Nc1ccccc12` (stereo not given), the viability was 99% in assay [1]; 99% (inactive) in assay [3]; 86.8% (inactive) in assay [4]; 156% (inactive) in [5]; 97.3% in [6] (setting [16]); 156% in assay [6] (setting [17]). In addition, the viability was 98.8% (inactive) in [12] and 85.2% (inactive) in [13]. Also, the Her2 level in [2] was 83% (inactive). Further, the differential viability (reversal) in [6] (H69AR cells + 2 uM doxorubicin) is 58.3% (inactive). Also, the inhibition was -4.86% (inactive) in [7], -3.44% (inactive) in assay [8] and 1.85% (inactive) in [14]. Further, the growth inhibition in assay [9] was 0.15% (inactive); in assay [10] it was -6.17% (inactive). Also, the viability increase in assay [11] was -3.77% (inactive). In addition, the RAM network inhibition in assay [15] is 2.35% (inactive).
Regarding `CC1CCCCN1CCNC(=O)C1CCN(S(=O)(=O)c2cccc3cccnc23)CC1` (stereo not given), the viability was 97% in [1]; 97% (inactive) in assay [3]; 112% (inactive) in assay [4]; 100% (inactive) in [5]; 95.8% in assay [6] (setting [16]); 100% in [6] (setting [17]). Besides, the viability was 101% (inactive) in assay [12] and 97.9% (inactive) in assay [13]. In addition, the Her2 level in [2] was 96.5% (inactive). In addition, in assay [6] (H69AR cells + 2 uM doxorubicin), the differential viability (reversal) was 4.43% (inactive). The results for the inhibition in assay [7], in assay [8] and in [14] were -2.53% (inactive), -2.46% (inactive) and 2.46% (inactive), respectively. Moreover, the growth inhibition is 8.94% (inactive) in assay [9] and -2.71% (inactive) in assay [10]. Besides, in [11], the viability increase was -3.57% (inactive). The RAM network inhibition in assay [15] was 6.99% (inactive).
Take `CC1Cc2ccccc2N1C(=O)C12CCC(C)(C(=O)C1)C2(C)C` (stereo not given): the viability in assay [1] is 136%; in assay [3], 136% (inactive); in assay [4], 92.6% (inactive); in assay [5] it was 82.1% (inactive); in assay [6] (setting [16]), 74.3%; in [6] (setting [17]), 82.1%. Also, the viability in assay [12] was 85% (inactive); in assay [13], 89.9% (inactive). Also, the Her2 level in assay [2] is 123% (inactive). For the same compound, in assay [6] (H69AR cells + 2 uM doxorubicin), the differential viability (reversal) was 7.82% (inactive). For the same compound, the inhibition is -5.47% (inactive) in assay [7], -4.84% (inactive) in assay [8] and 0.8% (inactive) in assay [14]. The results for the growth inhibition in [9] and in [10] were -23.2% (inactive) and -14.9% (inactive), respectively. The viability increase in [11] is -0.66% (inactive). Besides, the RAM network inhibition in assay [15] was 6.06% (inactive).
For the compound `CC1CCC(NC(=O)C2(C)CCC(=O)N2Cc2cccnc2)CC1` (stereo not given), the viability in assay [1] was 97%; in [3], 97% (inactive); in assay [4] it was 102% (inactive); in [5], 78.6% (inactive); in assay [6] (setting [16]) it was 87.5%; in assay [6] (setting [17]), 78.6%. Besides, the viability is 107% (inactive) in assay [12] and 98.3% (inactive) in [13]. The Her2 level in assay [2] was 114% (inactive). The differential viability (reversal) in [6] (H69AR cells + 2 uM doxorubicin) is -8.95% (inactive). Besides, the inhibition in assay [7] is 2.18% (inactive); in assay [8] it was -5.17% (inactive); in [14], 0.41% (inactive). Moreover, the growth inhibition is -12.3% (inactive) in [9] and -10.1% (inactive) in [10]. In assay [11], the viability increase was 1.23% (inactive). Besides, in assay [15], the RAM network inhibition is 1.87% (inactive).
With `COC(=O)CCCCC(=O)C1C(=O)CC(C)(C)C(C(=O)OC)C1=O` (stereo not given), the viability is 91.5% in assay [1]; 91.5% (inactive) in assay [3]; 91.2% (inactive) in assay [4]; 91.7% (inactive) in assay [5]; 95.5% in assay [6] (setting [16]); 91.7% in assay [6] (setting [17]). The values for the viability in assay [12] and in [13] were 94.4% (inactive) and 93.6% (inactive), respectively. In addition, in assay [2], the Her2 level is 118% (inactive). Further, the differential viability (reversal) in [6] (H69AR cells + 2 uM doxorubicin) was -3.76% (inactive). The inhibition was 2.08% (inactive) in assay [7], -8% (inactive) in [8] and 1.31% (inactive) in assay [14]. Besides, the growth inhibition in assay [9] is -15.7% (inactive); in assay [10], -6.2% (inactive). Moreover, the viability increase in assay [11] was -1.69% (inactive). The RAM network inhibition in assay [15] is -0.78% (inactive).
`COCCNC(=O)c1ccc(CS(=O)(=O)c2c(Cl)cccc2Cl)o1`: the viability in assay [1] is 84.5%; in assay [3], 84.5% (inactive); in assay [4] it was 84% (inactive); in assay [5] it was 98.9% (inactive); in [6] (setting [16]), 94.8%; in [6] (setting [17]), 98.9%. Besides, the viability in assay [12] is 103% (inactive); in assay [13], 93% (inactive). For the same compound, the Her2 level in assay [2] was 116% (inactive). Besides, the differential viability (reversal) in [6] (H69AR cells + 2 uM doxorubicin) is 4.06% (inactive). Besides, the inhibition in assay [7] is -3.47% (inactive); in assay [8], -4.83% (inactive); in assay [14] it was 1.32% (inactive). In addition, the values for the growth inhibition in assay [9] and in assay [10] were -17.4% (inactive) and -11.8% (inactive), respectively. Further, the viability increase in [11] is -1.73% (inactive). For the same compound, the RAM network inhibition in [15] was 1.21% (inactive).
With `Cc1ccc(C(c2sc3ncnn3c2O)N2CC(C)CC(C)C2)cc1` (stereo not given), the viability in assay [1] was 118%; in assay [3], 118% (inactive); in assay [4], 82.8% (inactive); in [5] it was 97.9% (inactive); in assay [6] (setting [16]), 84.3%; in assay [6] (setting [17]) it was 97.9%. Also, the values for the viability in assay [12] and in assay [13] were 99.8% (inactive) and 97% (inactive), respectively. In [2], the Her2 level is 102% (inactive). Further, the differential viability (reversal) in assay [6] (H69AR cells + 2 uM doxorubicin) is 13.6% (inactive). For the same compound, the inhibition was -4.53% (inactive) in assay [7], 1.67% (inactive) in [8] and 0.24% (inactive) in assay [14]. Further, the results for the growth inhibition in assay [9] and in [10] were -6.75% (inactive) and -6.62% (inactive), respectively. The viability increase in [11] is 4.2% (inactive). In addition, the RAM network inhibition in assay [15] was 1.25% (inactive).
Regarding `COc1ccc(C2C(C(C)=O)=C(C)N=c3s/c(=C/c4ccc5c(c4)OCO5)c(=O)n32)cc1` (stereo not given), the viability in assay [1] was 85%; in assay [3], 85% (inactive); in [4] it was 91.7% (inactive); in assay [5] it was 112% (inactive); in [6] (setting [16]), 94.4%; in assay [6] (setting [17]), 112%. Further, the viability in [12] was 90.1% (inactive); in assay [13] it was 83.9% (inactive). Moreover, in [2], the Her2 level was 97.5% (inactive). The differential viability (reversal) in assay [6] (H69AR cells + 2 uM doxorubicin) is 17.7% (inactive). Further, the inhibition in [7] is -7.81% (inactive); in assay [8], -3.49% (inactive); in assay [14], 0.93% (inactive). In addition, the growth inhibition in [9] is -11.4% (inactive); in assay [10] it was -17.4% (inactive). Moreover, the viability increase in assay [11] is 3.84% (inactive). Besides, the RAM network inhibition in assay [15] was -0.74% (inactive).
Regarding `O=C(c1ccco1)N1CCN(C2=NS(=O)(=O)c3ccccc32)CC1`, the viability in [1] was 104%; in [3], 104% (inactive); in assay [4], 99.1% (inactive); in assay [5] it was 94.8% (inactive); in [6] (setting [16]), 90.8%; in assay [6] (setting [17]), 94.8%. Further, the viability in assay [12] was 93.1% (inactive); in assay [13], 96.3% (inactive). The Her2 level in assay [2] is 142% (inactive). Further, the differential viability (reversal) in [6] (H69AR cells + 2 uM doxorubicin) was 3.94% (inactive). Besides, the inhibition in assay [7] was -1.69% (inactive); in assay [8], -12.7% (inactive); in assay [14], 0.41% (inactive). Besides, the growth inhibition was -13.5% (inactive) in [9] and -1.96% (inactive) in [10]. Further, the viability increase in [11] was -2.12% (inactive). In assay [15], the RAM network inhibition is 6.34% (inactive).
